# Measured values taken from PubChem BioAssay (NCATS).
# Inconclusive results are not listed. Values without a mark were called inactive. Activity calls are given as the source filed them. The call rests on the fitted dose curve; in most records, active means well fitted inhibition curve with a large enough effect; inconclusive means small, poorly fitted or top-dose-only effect; inactive means flat fitted curve, though single readings scatter. Where a SMILES comes first, the peptide text is derived from it. [ ]: non-standard residue; d: D form. ξ: configuration not given here. ξPhe(βξ-Me) = CC(c1ccccc1)C(N)C(=O)O; GABA = NCCCC(=O)O
# Tested on: CRL-7250
# Assay: Cytotoxic Profiling of Annotated Libraries Using Quantitative High-Throughput Screening (AID 1296008); further: nearly all actives have a fitted effect of over 60% in size
# Settings: Five cell lines viability, CellTiter-Glo ATP luminescence, 48-72 h; max response: hits give low values
# How it was run: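 Compounds were pin-transferred onto cells and incubated 48 or 72 hr at 37 degree Celsius, 95% humidity. CellTiter-Glo was added, plates sat 10 min at room temperature, then ATP-coupled luminescence was imaged as the viability read-out.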
# On the % scale 0 is the no-effect control and ±100 the full control effect; potency means the concentration at half of the fitted maximal effect.
Structure (SMILES),outcome,max response,Potency
C/C(=C\CCC1(C)C2CCC(C2)C1(C)O)C(=O)O (centres undefined),inactive,–,–
C[C@@H]1O[C@@H](O[C@H]2[C@H](O[C@H]3[C@H](O[C@H]4CC[C@@]5(C)C(CC[C@]6(C)C5CC=C5[C@@H]7CC(C)(C)CC[C@]7(C(=O)O[C@@H]7O[C@H](CO)[C@@H](O[C@@H]8O[C@@H](C)[C@H](O)[C@@H](O)[C@H]8O)[C@H](O)[C@H]7O)CC[C@]56C)C4(C)C)OC[C@H](O)[C@@H]3O)O[C@H](CO)[C@@H](O)[C@@H]2O)[C@H](O)[C@H](O)[C@H]1O (some centres undefined),–,-33.4%,–
CC(NC(=O)CCc1nc2ccccc2c(=O)[nH]1)c1ccccc1 (centres undefined),–,-18.4%,–
CC1(C)CCC2(C(=O)OC3OCC(O)C(O)C3O)CCC3(C)C(=CCC4C5(C)CC(O)C(OC6OC(COC7OCC(O)C(O)C7O)C(O)C(O)C6O)C(C)(C)C5CCC43C)C2C1 (centres undefined),–,1.81%,–
CS(=O)(=O)NCC1CCC(Nc2nc3c(s2)CCSc2ccccc2-3)CC1 (centres undefined),–,-26.8%,–
O=C(/C=C/c1ccc(O)cc1)OC1[C@H](O)CC(O)(C(=O)O)C[C@H]1O (some centres undefined),–,-9.1%,–
C=CC(C)(O)C(O)CC1C(C)(O)C(O)C(O)C2C(C)(C)CCCC21C (centres undefined),–,1.81%,–
CC[C@H]1OC(=O)[C@H](C)[C@@H](O[C@H]2C[C@@](C)(OC)[C@@H](O)[C@H](C)O2)[C@H](C)[C@@H](O[C@@H]2O[C@H](C)C[C@H](N(C)C)[C@H]2O)[C@](C)(O)C[C@@H](C)C(=O)[C@H](C)[C@H]2OC(=O)O[C@@]21C,–,0.0016%,–
NC(=O)Nc1cc(-c2cccc(F)c2)sc1C(=O)NC1CCCNC1 (centres undefined),–,-112%,–
CCC(O)C(C)C1CCC(C(C)C(=O)O)O1 (centres undefined),inactive,–,–
O=C1C=CC2OC(c3ccccc3)C(O)C2O1 (centres undefined),–,-15.8%,–
CC(C)c1cc2c(c(O)c1O)[C@@]13CCCC(C)(C)[C@@H]1[C@H](OC3=O)C2=O,–,0.881%,–
[N-]=[N+]=N[C@]1(CO)O[C@@H](n2ccc(=O)[nH]c2=O)[C@@H](O)[C@@H]1O,–,0.828%,–
CN1C2CCC1CC(OC(=O)[C@H](CO)c1ccccc1)C2 (some centres undefined),–,0.824%,–
O=C(O)C(O[C@@H]1O[C@H](CO[C@@H]2O[C@H](CO)[C@@H](O)[C@H](O)[C@H]2O)[C@@H](O)[C@H](O)[C@H]1O)c1ccccc1 (some centres undefined),–,-5.65%,–
OCC(CO[C@@H]1O[C@H](CO)[C@@H](O)[C@H](O)[C@H]1O)c1ccc2c(c1)OCO2 (some centres undefined),–,0.071%,–
C=C1C[C@]23C[C@H]1[C@@H](O)C[C@H]2[C@@]12C=C[C@H](O)[C@@](C)(C(=O)O1)[C@H]2[C@@H]3C(=O)O,–,0.0204%,–
O=C(O)c1ccc(OC2OC(CO)C(O)C(O)C2O)cc1 (centres undefined),inactive,–,–
OC[C@H]1O[C@@H](Oc2ccccc2)[C@H](O)[C@@H](O)[C@@H]1O,inactive,–,–
C[C@]1(CO)CCC[C@]2(C)C3=C(CCC12)COC3 (some centres undefined),–,-5.66%,–

Structure (SMILES),outcome,max response,Potency
CCOC(=O)C(CCc1ccccc1)NC(C)C(=O)N1C(=O)N(C)CC1C(=O)O (centres undefined),–,3.58%,–
C[C@@H]1O[C@@H](O[C@H]2[C@H](OC(=O)[C@]34CCC(C)(C)C[C@H]3C3=CCC5[C@@]6(C)CC[C@H](O[C@@H]7O[C@H](C(=O)O)[C@@H](O)[C@H](O)[C@H]7O[C@@H]7O[C@H](CO)[C@H](O)[C@H](O)[C@H]7O)[C@@](C)(C=O)C6CC[C@@]5(C)[C@]3(C)C[C@H]4O)O[C@H](C)[C@H](O[C@@H]3O[C@H](C)[C@H](O)[C@H](O)[C@H]3O)[C@@H]2O)[C@H](O)[C@H](O)[C@H]1O[C@@H]1OC[C@@H](O)[C@H](O[C@@H]2O[C@H](CO)[C@@H](O)[C@H](O)[C@H]2O)[C@H]1O (some centres undefined),–,-5.26%,–
N#Cc1ccc(C(=O)N2CCC3(CC2)N=C(N)c2c(F)ccc(F)c2N3)cn1,–,-4.2%,–
COC(=O)C1=CO[C@@H](O)C2C(CO)=CCC12 (some centres undefined),–,-9.24%,–
CN(CCc1ccc(Nc2ncc(-c3cccnc3)s2)cc1)Cc1ccccc1,–,-10.2%,–
C/C=C1\[C@H](O[C@@H]2O[C@H](CO)[C@@H](O)[C@H](O)[C@H]2O)OC=C(C(=O)OC)[C@H]1CC(=O)OC[C@H]1O[C@@H](OCCc2ccc(O)cc2)[C@H](O)[C@@H](O)[C@@H]1O,–,-9.74%,–
CN1CCN(Cc2ccc(-c3cnc4[nH]cc(-c5ccc6[nH]ccc6c5)c4c3)cc2)CC1,–,–,10300 nM (active)
CC(=O)NCC(=O)N1C2CCC1c1cc(Nc3ncc(C(F)(F)F)c(NC4CCC4)n3)ccc12 (centres undefined),–,–,1640 nM (active)
COc1cc2ncnc(Nc3ccc(O)cc3)c2cc1OC,inactive,–,–
CC(=O)NC1=NN(C(C)=O)C(C)(c2ccccc2)S1 (centres undefined),–,-15.8%,–
COc1ccc(Oc2cc(C)c(-c3csc(NC(=O)c4ccncc4)n3)c(C)c2)cc1,–,–,651 nM (active)
CC1=CC(=O)C2(OC3OC(C)C(O)C(OC(=O)/C=C/c4ccccc4)C3O)C=COC(OC3OC(CO)C(O)C(O)C3O)C12 (centres undefined),–,-3.56%,–
C=C(C)C1CCC2(C(=O)O)CCC3(C(=O)O)C(CCC4C5(C)CCC(O)C(C)(C(=O)O)C5CCC43C)C12 (centres undefined),inactive,–,–
COc1cc(OC)c(/C=C/S(=O)(=O)Cc2ccc(OC)c(NCC(=O)O)c2)c(OC)c1,–,–,231 nM (active)
CC1COC2(OC3CC4C5CC(O[C@@H]6O[C@H](C)[C@@H](O[C@@H]7O[C@@H](C)[C@H](O)[C@@H](O)[C@H]7O)[C@H](O)[C@H]6O)C6CC(O)CCC6(C)C5CCC4(C)C3C2C)C(O)C1 (some centres undefined),–,-20%,–
CC1NC(=O)CCCNC(=O)C(Cc2c[nH]c3ccccc23)NC(=O)C(C)NC(=O)C(C(C)C)NC(=O)C(C(C)c2ccccc2)NC(=O)C(C(C)C)NC1=O (stereo not drawn) (cyclo([GABA]AV[ξPhe(βξ-Me)]VAW); configuration not given here),–,-8.98%,–
CC12CCC(=O)C=C1C(O)CC1C2C(O)CC2(C)C1CC[C@]2(O)C(=O)CO (some centres undefined),inactive,–,–
CC(C(O)/C=C/C(C)(C)O)C1CCC2(C)C3C(=O)C=C4C(CCC(O)C4(C)C)C3(C)CCC12C (centres undefined),–,-0.192%,–
FC(F)(F)c1cc(-c2ncn(/C=C\c3nnco3)n2)cc(C(F)(F)F)c1,–,-13.3%,–
